Results from PubChem BioAssay AID588391 (Broad Institute, 2011).
About 180 (0.051%) of roughly 350,000 compounds were called active.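 The calls were made as follows: active = mean inhibition across replicates of 30% or more, whatever share of single replicates reach that level; inconclusive = mean inhibition below 30% while every single replicate reaches 30%; inactive = the rest.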 The full list was thinned out, with actives kept by preference.

Biological target: Protein disulfide-isomerase (Homo sapiens) (UniProt P07237)
Sequence (P07237 whole entry, looked up): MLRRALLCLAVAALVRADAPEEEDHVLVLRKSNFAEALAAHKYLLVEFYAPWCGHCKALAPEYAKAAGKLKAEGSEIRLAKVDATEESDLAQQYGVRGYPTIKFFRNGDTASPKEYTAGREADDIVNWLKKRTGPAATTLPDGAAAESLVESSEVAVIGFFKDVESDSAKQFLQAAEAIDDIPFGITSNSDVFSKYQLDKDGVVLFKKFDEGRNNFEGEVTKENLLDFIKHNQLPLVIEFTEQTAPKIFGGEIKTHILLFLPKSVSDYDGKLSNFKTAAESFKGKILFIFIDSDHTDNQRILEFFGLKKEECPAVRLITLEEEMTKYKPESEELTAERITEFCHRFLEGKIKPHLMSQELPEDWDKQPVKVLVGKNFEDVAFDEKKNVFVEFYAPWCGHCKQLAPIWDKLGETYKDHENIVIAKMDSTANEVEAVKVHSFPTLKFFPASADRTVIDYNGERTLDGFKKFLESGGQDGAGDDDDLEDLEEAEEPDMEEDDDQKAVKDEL
Assay: inhibitors of human PDI, primary screen, biochemical, turbidity, single point, plate reader (AID 588391);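 also: absorbance from insulin aggregation driven by PDI reduction with DTT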
Conditions: PDI insulin aggregation turbidity, A650, 90 min; at 10 µM; hits give high values

inhibition, inactive:
CC(=O)Nc1ccc(CNc2nc(NCCN(C)C)nc3cc(-c4ccccc4)sc23)cc1 -1.45%, CCc1ccc2c(c1)NC(=O)C2(C)Cc1ccc(OC(F)(F)F)cc1 (stereo not drawn) 8.05%, CSc1ccc(CNC(=O)C2(C)CCCN2C)cc1 (stereo not drawn) -9.77%, Cc1ccc(C(NC(=O)C2CCN(CCOc3ccc(Cl)cc3Cl)CC2)c2ccccn2)cc1 (stereo not drawn) 2.42%, O=C(NCc1cccnc1)c1cc(C2CCCCN2C(=O)CCc2ccccc2)on1 (stereo not drawn) 3.32%, O=C(NCc1cccc(C(F)(F)F)c1)c1ccc2sc(COCCO)nc2c1 -1.75%, COc1ccc(C2CC(c3cccc(OC)c3)=NN2c2ccc(S(N)(=O)=O)cc2)cc1 (stereo not drawn) -2.45%, OC[C@H]1O[C@@H](c2nc(-c3nc(-c4ccc(F)cc4)no3)cs2)[C@H](O)[C@@H](O)[C@H]1O 9.06%, O=C(O)c1ccccc1-c1cccc2nncn12 9.27%, COCOc1cccc(CN2CCC(C)(Oc3ccc(SC)cc3)C2)c1 (stereo not drawn) -14.7%, CCCNC(=O)c1cc(C2CCCCN2S(=O)(=O)c2ccc(C#N)cc2)on1 (stereo not drawn) 9%, OC[C@@H]1CN(Cc2ccncc2)C[C@H](n2cnc3c(N4CCN(c5ccccc5)CC4)ncnc32)O1 -1.41%, CC=CCn1c(SCCCc2ccccc2)nc2c1c(=O)[nH]c(=O)n2C 8.5%, Cc1cccn2c(CNCC(C)Oc3cccnc3)c(C(=O)N3CCOCC3)nc12 (stereo not drawn) 3.93%, CS(=O)(=O)c1cccc(-c2ccc3nncn3c2)c1 1.16%, O=C(NCCO)c1cccc(-c2cccc3nccn23)c1 -96.6%, Oc1cccc2cc(-c3ccncc3)cnc12 -15.1%, COc1cccc(-c2ccc3c(c2)N(Cc2ccccc2OC)C(=O)C(C)S3)c1 (stereo not drawn) 0.226%, CC1(C(=O)Nc2cccc3c2CCCC3)CCN1C(=O)CCc1ccc(Cl)cc1Cl (stereo not drawn) -3.08%, Cc1cccc(CNC(=O)c2sc(=O)n(Cc3ccccc3C)c2C)c1 -13.7%, Cc1ccc(CNC(=O)Nc2nnc([C@H]3C[C@H](O)[C@@H](CO)O3)s2)cc1 -0.839%, COCCNc1ncnc2c1ncn2[C@H]1CN(Cc2ccc(OC)cc2)C[C@@H](CO)O1 -0.829%, COc1cccc(-c2cc3nc(NCCOc4ccccc4Cl)n(C)c(=O)c3s2)c1 -11.2%, O=C(c1cc(C2CCCCN2S(=O)(=O)c2ccccc2)on1)N1CCOCC1 (stereo not drawn) -7.54%, O=C(NCc1ccco1)c1cccc(-c2ccc3nncn3c2)c1 3.75%, COc1ccc(C(C)(O)c2nc(-c3cc(F)cc(F)c3)cs2)cc1 (stereo not drawn) -18.6%, CCc1nc2ccc(C(=O)NC3CCN(Cc4ccccc4)CC3)cn2c1N(CC)CCOC -3.56%, COc1ccccc1CNC(=O)c1cc(-c2cc(Cl)ccc2C)n[nH]1 -1.01%, CC1(C(=O)NS(=O)(=O)c2cccc(F)c2)CCN1C(=O)Cc1cc(F)ccc1F (stereo not drawn) 9.62%, CNc1cnc(-c2cc(OC)c(OC)c(OC)c2)cn1 -1.94%, Cc1nc2c(OCc3ccc(Cl)cc3)cccn2c1N(C)Cc1cccs1 -1.78%, CN1CCN(C(=O)c2ccc(-c3cc4nc(NCc5cccnc5)n(C)c(=O)c4s3)cc2)CC1 16.2%, CCOC(=O)c1c(-c2ccccc2)oc2ccc(OCC(=O)NN)cc12 -2.38%, CCCNC(=O)c1cc(C2CCCCN2S(=O)(=O)c2cn(C)cn2)on1 (stereo not drawn) -5.28%, O=C(/C=C/c1ccc(Cl)cc1)N1CCN(c2ccccc2[N+](=O)[O-])CC1 -3.05%, CCOc1ccc(Cl)cc1-c1cc(C(=O)NCc2cccs2)[nH]n1 5.86%, NC(Cc1ccc(F)cc1)c1csc(Nc2nncc3ccccc23)n1 (stereo not drawn) -3.01%, CC1(Cc2cccc(C#N)c2)C(=O)Nc2ccc(-c3cccc(C(F)(F)F)c3)cc21 (stereo not drawn) 10.6%, CCc1nc2ccc(C(=O)Nc3cc(-c4ccccc4)ccc3OC)cn2c1N(CC)CC(=O)N(C)C -5.43%, CC(=O)Nc1ccc(-c2ccnc3c2CC(C(=O)NC(C)C)O3)cc1 (stereo not drawn) -7.94%, OC(c1ccc(F)cc1)c1ncc(-c2cccc(C(F)(F)F)c2)[nH]1 (stereo not drawn) -1.07%, COc1ccc(Br)c(Cn2c(C)c(C(=O)NCc3cccs3)sc2=O)c1 6.08%, Cc1ccccc1-c1csc(C(O)c2cccc(Cl)c2)n1 (stereo not drawn) 4.37%, O=C1N=C(N2CCc3ccccc3C2)S/C1=C\c1ccc(O)cc1 -5.75%, CCCS(=O)(=O)NC(=O)C1(C)CCCN(C(=O)c2cccs2)C1 (stereo not drawn) 5.08%, CC1(C(=O)Nc2cccc3c2CCCC3)CCN1C(=O)C1(c2ccccc2)CC1 (stereo not drawn) -0.663%, Cc1cccc(C)c1Cn1c(C)c(C(=O)NCc2cccc(Cl)c2)sc1=O 12.4%, CC(=O)NN=C(C)c1ccc(NC(=O)C2CC2)cc1 11.5%, CC(=O)Nc1cccc(-c2cc(NC(C)=O)c3ncc(-c4ccccc4)n3c2)c1 0.99%, CN(C)CCNC(=O)c1ccc(-c2cn3c(-c4ccc(Oc5ccccc5)cc4)cnc3cn2)cc1 -1.11%, CC(C)Oc1cc(F)ccc1-c1cc(C(=O)Nc2ccc(F)cc2)[nH]n1 10.8%, COc1cccc(CNc2nc3cc(-c4csc5ccccc45)sc3c(=O)n2C)c1 -2.68%, CCCCC(=O)N(C)c1c(CC)nc2c(OCc3ccc(Cl)cc3Cl)cccn12 -3.52%, CC(C)Nc1nc(NCCOc2ccccc2Cl)c2sccc2n1 0.492%, COc1ccc(-c2cc3nc(NCCOc4ccccc4)ccn3n2)cc1 8.41%, CC1(C(=O)NCc2ccc3c(c2)OCO3)CCN1C(=O)Cc1cccs1 (stereo not drawn) -7.14%, Cc1nc2c(OCC(=O)C(C)(C)C)cccn2c1N(C)Cc1cccs1 -1.4%, CCCNC(=O)C1(C)CCN(C(=O)c2ccccc2OC(F)(F)F)C1 (stereo not drawn) 12.9%, O=C(CSc1nc2cccc(F)c2c(=O)n1-c1ccccc1)Nc1ccc2c(c1)CCC2 -4.77%, Cc1ccccc1Cn1c(C)c(C(=O)NCc2cccc(C(F)(F)F)c2)sc1=O -0.337%, COc1cccc(CNc2nc(NCc3cccs3)nc3ccsc23)c1 -1.8%, Cc1ccc(Cn2c(C)c(C(=O)NCc3ccccc3C(F)(F)F)sc2=O)cc1 -2.82%, Cc1nc2c(OCc3ccc(Cl)cc3Cl)cccn2c1N(C)CC1CC1 -3.07%, CS(=O)(=O)/C(C#N)=C/c1cccn1S(=O)(=O)c1ccc([N+](=O)[O-])cc1 6.24%, CCc1nc2c(OCCC3CCCCC3)cccn2c1N(C)C(=O)c1ccco1 4.27%, Cc1nc(C(F)(F)F)ccc1C(=O)N1CCC1(C)C(=O)NS(=O)(=O)c1ccccc1 (stereo not drawn) -40%, COc1ccc(-c2cc(NC(C)=O)c3ncc(-c4cc(OC)c(OC)c(OC)c4)n3c2)cn1 -21.1%, CCCNC(=O)C1(C)CCN1C(=O)Cc1ccc(-c2ccccc2)cc1 (stereo not drawn) 12.7%, CC(=O)Nc1cc(-c2ccccc2F)cn2c(-c3cccc(C(F)(F)F)c3)cnc12 0.488%, COc1cccc(-c2cnc(C(O)c3ccccc3OC)[nH]2)c1 (stereo not drawn) 10.9%, CCCS(=O)(=O)NC(=O)C1(C)CCN(C(=O)c2sccc2C)C1 (stereo not drawn) 4.32%, O=C(Nc1ccc(N2CCOCC2)cc1)c1cccc2c(-c3ccc(F)c(F)c3)coc12 6.12%, O=C(CCC(=O)N/N=C/c1ccc(Br)o1)N/N=C/c1ccc(Br)o1 -7.35%, O=C(Nc1ccc(Cl)c(C(F)(F)F)c1)C1Cc2c(-c3ccccc3Oc3ccccc3)ccnc2O1 (stereo not drawn) -5.07%, O=C(CCc1n[nH]c(=O)[nH]c1=O)N/N=C/c1ccc(Br)o1 2.19%, CC1(C(=O)NS(=O)(=O)c2cccc(F)c2)CCN1C(=O)c1cccc2ccccc12 (stereo not drawn) -12.2%, CCOC(=O)c1ccc(-c2ccc3ncnc(N(C)Cc4sccc4C)c3c2)o1 -3.79%, COc1cc(F)ccc1-c1cc(C(=O)NCC2CCCCC2)[nH]n1 25%, Cc1cccnc1C(NC(=O)C1CCN(Cc2ccc(Cl)c(Cl)c2)CC1)c1ccc(Cl)cc1 (stereo not drawn) -20.8%, CCOCCC(=O)Nc1ccc2c(c1)c(=O)n(C)n2-c1ccc2ccccc2c1 -6.74%, COc1ccc(-c2cc(NC=O)c3ncc(-c4cc(OC)c(OC)c(OC)c4)n3c2)c(OC)c1 2.23%, CCCNC(=O)C1(C)CCN(Cc2csc(-c3ccc(Cl)cc3)n2)C1 (stereo not drawn) 14.3%, CCc1nc2ccc(C(=O)N(C)CCN(C)C)cn2c1N(CC)CCOC 12.7%, NC(Cc1ccccc1)c1csc(Nc2cc(Oc3ccccc3)ncn2)n1 (stereo not drawn) 0.811%, CCCNC(=O)c1cc(C2CCCCN2C(=O)OC)on1 (stereo not drawn) 5.56%, CCCc1ccc(C(O)c2ncc(-c3cccc(OC)c3)[nH]2)cc1 (stereo not drawn) -4.13%, CCOC(=O)c1c(CN2CCOCC2)n(-c2ccccc2)c2ccc(O)cc12 27.2%, CC(C)Oc1cc(F)ccc1-c1cc(C(=O)Nc2cccc(Cl)c2)[nH]n1 12.1%, CCOc1cc(N2CCOCC2)c(OCC)cc1NC(=O)c1ccc(C)s1 -4.12%, Cc1ccc(CC2(C)C(=O)Nc3ccc(OC(F)(F)F)cc32)cc1 (stereo not drawn) 5.49%, Cc1ccc(NS(=O)(=O)c2cc3c(cc2Br)NC(=O)CO3)cc1C -4.51%, CC(C)(C)c1ccc(/C=C2\SC(=O)N=C2N)cc1 7.63%

inhibition, active:
CC(=O)OC1CCC2C3CCC4=C(CC(F)C(=O)C4)C3CCC12C (stereo not drawn) 70.6%, Cc1cc(C)n2nc(CNS(=O)(=O)c3c(F)c(F)c(F)c(F)c3F)nc2n1 127%, O=C(CCc1ccc(O)cc1)NN=Cc1cc(Br)ccc1O 44.5%, CN(C)c1ccc(/C=C/C(=O)c2ccc(O)cc2)cc1[N+](=O)[O-] 62.9%, CCOc1cc(N2CCOCC2)c(OCC)cc1NC(=O)COC(=O)[C@H](Cc1c[nH]c2ccccc12)NC(C)=O 44.5%, NC1=NC(=O)S/C1=C\c1ccc(O)cc1 43.5%
